Compound activity: PubChem, several laboratories
Shown are actives, neighbours in structure and some others; about 3.7% of the full set was active somewhere.
tim10-1 inh: growth inhibitors of tim10-1 mutant yeast, primary screen, luminescence, uHTS. inhibition, % at 20 µM. 330,000 tested, 2.2% active. S. cerevisiae tim10-1 ts strain growth, BacTiter-Glo, 24 h;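 active = inhibition of at least 40%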;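 also: mutant grown at 25 °C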
tim23-1 inh: growth inhibitors of tim23-1 mutant yeast, primary screen, luminescence, uHTS. S. cerevisiae tim23-1 growth, BacTiter-Glo luminescence, 24 h. 330,000 tested, 1.3% active. AID 463212, 2010. inhibition, % at 20 µM;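 active = growth inhibition of the mutant yeast at or above 50%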;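 also: temperature-sensitive mutant grown at 25 °C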
NALP3 yeast inh: NALP3 inflammasome inhibitors in reconstituted yeast, primary screen, luminescence, uHTS | Yeast reconstituted NLRP3/ASC/caspase-1, beta-gal luminescence, 24 h | inhibition, % at 10 µM | 330,000 tested, 0.39% active;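 active = inhibition of 50% or more; inactive = inhibition below 50%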
TIM10 inh: growth inhibitors of isogenic TIM10 control yeast, primary screen, counter-screen for tim10-1 yeast inhibitor project, luminescence, uHTS; inhibition, % at 10 µM; 330,000 tested, 1.4% active; S. cerevisiae TIM10 strain growth, BacTiter-Glo luminescence, 24 h;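 active = inhibition of 40% or more at the single tested concentration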;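 also: wild-type TIM10 isogenic control strain grown at permissive 25 °C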
PfHsp90 set2: growth inhibition of PfHsp90-expressing yeast, primary screen, antimalarial PfHsp90 inhibitor project, S. cerevisiae, BacTiter-Glo luminescence, single point, set 2. BacTiter-Glo ATP, 48 h; yeast lacking PDR1 and PDR3 efflux regulators. inhibition, % at 9.4 µM. 310,000 tested, 0.32% active;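 active = every replicate shows inhibition above about 80%, whatever the replicate mean, limit read from the data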
NALP3 yeast conf: NALP3 inhibitors retested in yeast, confirmation, luminescence, single concentration. shares compounds with NALP3 yeast inh. yeast expressing human NALP3. inhibition, % at 10 µM. 1,300 tested, 81% active. AID 435006, 2010; in the data active = inhibition above about 48%
Casp1 ASC ctr: CASP1-PYCARD signaling inhibition in yeast, confirmatory test, counterassay for NLRP3 inhibitor program, one-dose; shares compounds with NALP3 yeast inh; yeast expressing Caspase-1-ASC, luminescence counter screen; inhibition, % at 10 µM; 1,000 tested, 66% active; AID 488784, 2010
NALP3 yeast rt: NALP3 inhibitors in yeast, repeat test, confirmation, luminescence, single concentration, retest | inhibition, % at 10 µM | 1,000 tested, 53% active | AID 488794, 2010 | shares compounds with NALP3 yeast inh | yeast expressing human NALP3, luminescence read-out
Numbers stand for hits; - = inactive; . = no result given. Rule as the data show it, unless noted: active = inhibition above about 50%; inactive = the rest.

SMILES	tim10-1 inh	tim23-1 inh	NALP3 yeast inh	TIM10 inh	PfHsp90 set2	NALP3 yeast conf	Casp1 ASC ctr	NALP3 yeast rt
Cc1ccc(C(=O)/C=C\C(=O)c2ccc(C)cc2)cc1	.	.	.	.	-	.	.	.
CC(C)(C)S(=O)(=O)N1Cc2ccc(CO)cc2[C@H]1CCO	.	.	.	.	-	.	.	.
CCCCCC(=O)N1CCN(CCN=CC2=C(O)CC(c3ccc(OC)cc3)CC2=O)CC1 (stereo not given)	-	-	54.9	-	-	72.0	-	-
CCCCCC(=O)N1CCN(CCN=CC2=C(O)CC(c3ccc(OC)c(OC)c3)CC2=O)CC1 (stereo not given)	-	-	57.8	-	-	65.7	-	-
CNC(=S)N/N=C/c1cn(CCOc2ccc(OC)cc2)c2ccccc12	-	-	-	-	-	.	.	.
O=C(Nc1ccc(Nc2ccccc2)cc1)c1cccc(F)c1	-	-	56.6	-	-	72.2	50.8	57.2
O=C(NC1=NCCS1)c1ccccc1OCc1ccccc1Cl	-	-	95.8	-	-	99.2	97.8	97.8
Cc1nn2c(N3CCOCC3)c3c(nc2c1-c1ccccc1)CCCC3	-	-	-	-	-	.	.	.
CN(Cc1ccccc1F)C(=O)CCNC(=O)c1ccc(C(C)(C)C)cc1	-	-	-	-	-	.	.	.
O=C(Nc1ccccc1C(=O)Nc1ccc(Cl)cc1)c1cccnc1	-	-	-	-	-	.	.	.
CCc1nnc(NC(=S)Nc2ccccc2)s1	-	-	54.7	-	-	-	.	.
N#Cc1ccc(C#Cc2ccc3oc4ccccc4c(=O)c3c2)cc1	-	-	-	-	-	.	.	.
Cc1[nH]nc(Nc2ccc(Br)cc2)c1[N+](=O)[O-]	-	-	52	-	-	-	.	.
COc1ccc(CCN(C)S(=O)(=O)c2ccc(Cl)nc2)cc1OC	-	-	-	-	-	.	.	.
Oc1ccc(Br)cc1-c1cc(-c2ccc(Cl)cc2)n[nH]1	-	-	-	-	-	.	.	.
CC(=O)N1N=C(c2ccc(Cl)cc2)OC1(C)C	-	-	70.7	-	-	51.0	51.5	-
COc1cc(C(C[N+](=O)[O-])c2c(N)n(C)c(=O)n(C)c2=O)ccc1O (stereo not given)	-	-	50.2	-	-	-	.	.
Cc1cc2ncn(C(=O)c3c(-c4c(Cl)cccc4Cl)noc3C)c2cc1C	-	-	-	-	-	.	.	.
COc1ccc(CN2C(=O)C(O)(CC(=O)c3ccc4c(c3)OCO4)c3ccccc32)cc1OC (stereo not given)	-	-	-	-	.	.	.	.
Nc1ccccc1SC/C=C/CSc1ccccc1N	-	-	52.4	-	-	57.2	-	-
CC1(c2nnc(-c3ccccc3)o2)CC(c2ccc(Cl)cc2)=NO1 (stereo not given)	-	-	51.9	-	-	56.1	-	-
Clc1ccccc1OCCn1cnc2ccccc21	-	-	75.8	-	.	83.5	78.8	63.2
Nc1nc2ccccc2cc1-c1cccs1	-	-	50.7	-	-	69.4	59.4	63.0
COc1ccc(CNC(=O)C2COc3ccccc3O2)c(OC)c1 (stereo not given)	-	-	52.6	-	.	65.5	-	-
CCOc1ccc2c(c1)S/C(=C\c1cccs1)C(=O)N2	-	-	-	-	-	.	.	.
SMILES	tim10-1 inh	tim23-1 inh	NALP3 yeast inh	TIM10 inh	PfHsp90 set2	NALP3 yeast conf	Casp1 ASC ctr	NALP3 yeast rt
COc1ccc(Cc2nn3c(-c4ccccc4OC)nnc3s2)cc1	-	-	-	-	-	.	.	.
O=C(Nc1ccccc1)c1cc2ccccc2c(=O)s1	-	-	59	-	-	-	.	.
C[C@]12CCC(=O)CC1CCC1C2CC[C@@]2(C)C1CC[C@@]21CCO1 (stereo not given in full)	-	-	-	-	-	.	.	.
Cc1ccc(C(=O)CSc2ncnc3ccccc23)o1	-	-	54	-	-	69	73	58
CN1CCN(c2nc(-c3ccccn3)nc3ccccc23)CC1	-	-	-	-	-	.	.	.
CNC(=O)C(=O)Nc1ccc2c(c1)N(S(=O)(=O)c1cccs1)CCC2	-	-	-	-	.	.	.	.
c1ccc2nc(-c3nc4ccccc4[nH]3)ccc2c1	-	-	53.2	-	-	67.2	-	-
Cc1ccc(-n2c(SCCN)nnc2-c2cccc(C)c2)cc1	-	-	77.7	-	-	78.2	.	.
Brc1ccc2[nH]ncc2c1	-	-	53.4	-	-	-	60.5	-
Cc1cc2ncn(S(=O)(=O)N3CCCCC3)c2cc1C	-	-	68.6	-	-	60.5	73.8	68.0
COc1ccc(OCC(=O)Nc2ccc(N3CCOCC3)c(Cl)c2)cc1	-	-	-	-	-	.	.	.
CCOC(=O)c1sc2ncnc(N3CCN(CC)CC3)c2c1C	-	-	-	-	-	.	.	.
Cc1ccc(NC(NC(=O)c2ccccn2)C(Cl)(Cl)Cl)cc1 (stereo not given)	-	-	-	-	-	.	.	.
COC(=O)C1=C(C(=O)OC)[C@@H]2Nc3ccccc3[C@@]23C[C@@H](C(=O)OC)N(C(=O)CC(C)C)C3=N1	-	-	-	-	-	.	.	.
O=S(=O)(c1cccs1)N1CCN(c2ccc(Cl)cc2)CC1	-	-	58.5	-	-	63.3	-	-
COc1ccccc1/C=C/C(=O)c1ccc(Cl)cc1	-	-	-	-	-	.	.	.
COc1ccc(N/N=C(\C#N)C(N)=O)cc1	-	-	-	-	-	.	.	.
CCOC(=O)C1=C(COC(=O)[C@H](C)NS(=O)(=O)c2ccc(NC(C)=O)cc2)NC(=O)NC1C (stereo not given in full)	-	-	-	-	.	.	.	.
COc1ccc(/C=C(\C#N)C(=O)NC2CCS(=O)(=O)C2)cc1OC (stereo not given)	-	-	-	-	-	.	.	.
Cc1oc(-c2ccccc2)nc1CS(=O)CC(=O)N1CCc2ccccc2C1 (stereo not given)	-	-	-	-	-	.	.	.
CCC1Nc2ncnc(N3CCN(c4ccccn4)CC3)c2N(Cc2ccc(Cl)cc2)C1=O (stereo not given)	-	-	50.5	-	-	59.8	-	51.6
CCCCOc1ccc(CSCCN)cc1Cl	-	-	67.4	-	-	75.7	.	.
Fc1ccccc1-c1nc2ccccc2[nH]1	-	-	60.4	-	-	57.8	53.9	59.5
Cc1ccc(NC(=O)CN(C)S(=O)(=O)c2ccc3c(c2)n(C)c(=O)c(=O)n3C)c(C)c1	-	-	-	-	-	.	.	.
Brc1ccc2c(c1)CN1CCCC1=N2	-	-	62.8	-	-	80.4	53.0	51.0
